Source: the OligoGym collection

The sequences below were run against STAC (assay: pooled miR-30 sensor sort-seq; sequence = guide strand). Settings: shRNA.
Note: reference of the scale not given here.

Sequence	sensor-assay potency score (higher = more potent)
TTTCATGTCTTCGCTGTTGGTT	0.0863
TTGCAGTTTCATGTCTTCGCTG	0.116
TTTATAGTCCTACTGCTGCTGC	-0.661
TTTGTTGTAGTCTCTGAACAAA	-1.36
TTGTAGTCTCTGAACAAAGTTG	-1.06
TCTTGAAAGAAAGTGATCGTTT	-0.172
TTGTACAAGGCAACATAGGTGT	-0.164
TACATTTCTTCTAAGATGCTGT	0.11
TTCTTCTTCAGAACTCACGCAG	0.0195
TATGTAAACACGCTGTTGCTGC	-0.123
TTGTCAGCACTTTTGCTCCGTA	-0.694
TTCCAAATCTTCATTCTCCTGT	0.665

These sequences were tested against STAP2 in the same assay as above. Settings: shRNA.

Sequence	sensor-assay potency score (higher = more potent)
TTCTTCTGTAGCTCTGCCGTCA	-0.496
TTCCACATCGATCACGTACTTG	-0.479
TAGTTCTCTTCCTGGTTCGGTA	-0.765
TAGAAAGCTCTCATAGTAGTGT	0.706
